{"source": "PubChem BioAssay AID540257", "about": "(Southern Research Specialized Biocontainment Screening …, 2011)", "note": "The campaign covered roughly 1,800 compounds. About 15 (0.8%) were called active. How the calls were made is not given here. A selection follows. Where a call stands in place of a potency, no number is given. Potency and affinity values are given separately.", "data": [{"test": "antiviral activity against H1N1 influenza, dose response, cell-based, strain KY136 (AID 540257)", "details": "H1N1 KY136 influenza antiviral cell assay, % inhibition; series mostly up to 40 µM", "values": [{"smiles": "c1ccc(-c2cn(C[C@H]3CC[C@@H]([C@@H]4CC[C@H](Cn5cc(-c6ccccn6)nn5)O4)O3)nn2)nc1", "outcome": "inactive"}, {"smiles": "Cc1nnc2sc(SCC(=O)Nc3ccc(Cl)cc3)nn2c1=O", "outcome": "inactive"}, {"smiles": "CC(=O)N/C(=C/c1ccc(OC(F)F)cc1)C(=O)O", "outcome": "inactive"}, {"smiles": "Cc1[nH]c(=O)[nH]c1C(=O)CCCCC(=O)O", "outcome": "inactive"}, {"smiles": "COc1ccc(C2Nc3ccccc3C(=O)N2c2ccccc2)cc1CSc1ccccn1", "note": "(configuration not stated)", "outcome": "inactive"}, {"smiles": "Cc1ccc(C(=O)Nc2ccccc2C(=O)NCC2CCCO2)cc1", "note": "(configuration not stated)", "outcome": "inactive"}, {"smiles": "CCOc1cccc(-c2c(C(=O)N/N=C(\\C)c3ccccn3)nnn2-c2nonc2N)c1", "outcome": "inactive"}, {"smiles": "O=C1NCCCC1C(=O)N/N=C/c1cc([N+](=O)[O-])ccc1O", "note": "(configuration not stated)", "outcome": "inactive"}, {"smiles": "C/C(=N\\NC(=O)c1cccc(Br)c1)c1ccccn1", "outcome": "inactive"}, {"smiles": "COc1ccc(NC(=O)CSc2nc3ccccc3nc2N2CCCC2)c(OC)c1", "outcome": "inactive"}, {"smiles": "COCc1cc(C)n(CC(=O)Nc2cccc(C)c2)c(=O)c1C#N", "outcome": "inactive"}, {"smiles": "COc1ccc(/C=C/C(=O)NCCn2c(C)cc3ccccc32)cc1OC", "outcome": "inactive"}, {"smiles": "CCN1C(=O)/C(=C2\\SC(=S)N(CCCOC)C2=O)c2ccccc21", "outcome": "inactive"}, {"smiles": "O=c1c2ccccc2ncn1C1CCCCC1", "outcome": "inactive"}, {"smiles": "CCOC(=O)C1CCN(C(c2cccc(OC)c2)c2sc3nc(C)nn3c2O)CC1", "note": "(configuration not stated)", "outcome": "inactive"}, {"smiles": "COc1ccccc1/C=N/NC(=O)c1[nH]c(C)c(C(=O)N/N=C/c2ccccc2OC)c1C", "outcome": "inactive"}, {"smiles": "CCCCN1C2=C(C(=O)CC(C)(C)C2)C(c2ccccc2)C2=C1c1ccccc1C2=O", "note": "(configuration not stated)", "outcome": "inactive"}, {"smiles": "C(=N\\c1c(-c2ccccc2)nc2n1CCS2)/c1ccccc1", "outcome": "inactive"}, {"smiles": "CN(C)c1ccc(/C=C/C=C2/C(=O)NC(=O)N(c3ccccc3)C2=O)cc1", "outcome": "inactive"}, {"smiles": "CC(=O)Oc1ccc(C(=O)Nc2ccccc2C(=O)NCC(C)C)cc1", "outcome": "inactive"}, {"smiles": "CC(=O)Nc1cccc(NC(=O)CSc2ccc(-c3ccccn3)nn2)c1", "outcome": "inactive"}, {"smiles": "COc1ccc(N2CCN(CCCNC(=O)c3cc4sccc4n3C)CC2)cc1", "outcome": "inactive"}, {"smiles": "Clc1ccc(-c2cnnc(-c3ccccn3)n2)cc1", "outcome": "inactive"}, {"smiles": "O=[N+]([O-])c1ccc2c(c1Nc1ccccc1)=NC1(CCCCC1)N=2", "outcome": "inactive"}, {"smiles": "C=CCn1c(=NC(=O)C2CCCCC2)sc2cc(NC(C)=O)ccc21", "outcome": "inactive"}, {"smiles": "CCc1ccccc1NC(=S)N(CCN(C)C)C(C)c1ccccn1", "note": "(configuration not stated)", "outcome": "inactive"}, {"smiles": "COc1cc(-c2nnc(NC(=O)CCS(=O)(=O)c3ccc(F)cc3)o2)cc(OC)c1OC", "outcome": "inactive"}, {"smiles": "CCOC(=O)c1ccc(N2C(=O)c3n[nH]c(C)c3C2c2ccccn2)cc1", "note": "(configuration not stated)", "outcome": "inactive"}, {"smiles": "Cc1cc2cc(CNC(=O)c3cccc([N+](=O)[O-])c3)ccc2n1C", "outcome": "inactive"}, {"smiles": "CC(C)Oc1ccccc1/C=N/Nc1ccccc1[N+](=O)[O-]", "outcome": "inactive"}, {"smiles": "CN1CCN(c2ccc([N+](=O)[O-])cc2C(=O)c2ccccc2)CC1", "outcome": "inactive"}, {"smiles": "Oc1ccc(/C=N/N(c2ccccc2)c2ccccc2)c(O)c1O", "outcome": "inactive"}, {"smiles": "C/C(CC(C)C)=N/Nc1ccc([N+](=O)[O-])cc1[N+](=O)[O-]", "outcome": "inactive"}, {"smiles": "Cc1cc(NC(=O)CSc2nnc(C)c(=O)[nH]2)no1", "outcome": "inactive"}, {"smiles": "COc1cccc(C(=O)NC(C)C(c2cccs2)N2CCOCC2)c1", "note": "(configuration not stated)", "outcome": "inactive"}, {"smiles": "Cc1c2cc(O)c(=O)cc-2oc2cc(O)c(O)cc12", "outcome": "inactive"}, {"smiles": "CCOc1ccc(N=Nc2c(=O)[nH]n3c(=O)c4c([nH]c23)CCCC4)cc1", "outcome": "inactive"}, {"smiles": "O=c1oc2cc(Oc3ccc(C(F)(F)F)cc3[N+](=O)[O-])ccc2c2c1CCC2", "outcome": "inactive"}, {"smiles": "CN1CCc2c(sc(NC(=O)Cc3ccccc3)c2C(N)=O)C1", "outcome": "inactive"}, {"smiles": "CCOc1ccc(N2CSC3=C(C#N)C(c4ccco4)CC(=O)N3C2)cc1", "note": "(configuration not stated)", "outcome": "inactive"}, {"smiles": "CCCC(=O)NC(c1ccccc1)c1ccc2cccnc2c1O", "note": "(configuration not stated)", "outcome": "inactive"}, {"smiles": "CN(C1=C(N2CCCCC2)C(=O)c2ccccc2C1=O)c1ccccc1", "outcome": "inactive"}, {"smiles": "COc1cccc(/C=N/Nc2ccnc(=O)[nH]2)c1O", "outcome": "inactive"}, {"smiles": "COc1cccc(C(=O)Cn2c(N3CCOCC3)nc3c2c(=O)n(C)c(=O)n3C)c1", "outcome": "inactive"}, {"smiles": "COc1ccc(Nc2c([N+](=O)[O-])ccc3c2=NC2(CCCCC2)N=3)cc1", "outcome": "inactive"}, {"smiles": "O=C(COC(=O)C1CC(=O)N(Cc2ccccc2)C1)c1ccc(Br)cc1", "note": "(configuration not stated)", "outcome": "inactive"}, {"smiles": "O=C1C(NS(=O)(=O)c2ccccc2)=C(N2CCN(c3ccc(F)cc3)CC2)C(=O)c2ccccc21", "outcome": "inactive"}, {"smiles": "CCn1c(CNC(=O)c2cccc(C)c2)nnc1SCC(=O)Nc1cccc(OC)c1", "outcome": "inactive"}, {"smiles": "COc1cccc(NC(=O)CSc2nnc(CNC(=O)c3ccccc3)n2C)c1", "outcome": "inactive"}, {"smiles": "COc1ccccc1NS(=O)(=O)c1cccc(NC(=O)Cc2cccs2)c1", "outcome": "inactive"}, {"smiles": "COc1cc2ccccc2cc1C(=O)Nc1nnc(-c2ccncc2)o1", "outcome": "inactive"}, {"smiles": "Cc1cccc(NC(=O)NC(C)C(c2cccs2)N2CCOCC2)c1", "note": "(configuration not stated)", "outcome": "inactive"}, {"smiles": "Cc1ccc(S(=O)(=O)C2(C(=O)Nc3cccc(F)c3)CC2)cc1", "outcome": "inactive"}, {"smiles": "COc1ccc(NC(=O)CC2C(=O)N(c3cccc(OC)c3)C(=O)N2Cc2ccco2)cc1", "note": "(configuration not stated)", "outcome": "inactive"}, {"smiles": "COC(=O)CSc1nnc(C)n1-c1cccc(C#N)c1", "outcome": "inactive"}, {"smiles": "Cc1cc(C(F)F)nn1CC(=O)Nc1cc([N+](=O)[O-])ccc1F", "outcome": "inactive"}, {"smiles": "Cc1cc(N(C)C)ccc1N=Nc1ccc(N)cc1", "outcome": "inactive"}, {"smiles": "CN1CCN(CCC(=O)N/N=C/c2cc([N+](=O)[O-])ccc2O)CC1", "outcome": "inactive"}, {"smiles": "CCCCn1c(SCC(=O)N2CCCc3ccccc32)nc2c1c(=O)n(C)c(=O)n2C", "outcome": "inactive"}, {"smiles": "CC(=O)c1cccc(S(=O)(=O)Nc2cccc(S(=O)(=O)NC3=NCCC3)c2)c1", "outcome": "inactive"}, {"smiles": "CC[n+]1c(/C=C/c2ccc(N(C)C)cc2)ccc2ccccc21", "outcome": "inactive"}, {"smiles": "CCC(=O)NC(c1cccs1)c1cc([N+](=O)[O-])c2cccnc2c1O", "note": "(configuration not stated)", "outcome": "inactive"}, {"smiles": "CCCCn1c(O)c(/C(CC)=N/N2CCCCC2c2cccnc2)c(=O)[nH]c1=S", "note": "(configuration not stated)", "outcome": "inactive"}, {"smiles": "CCCCCCn1nc(C(=O)N(CC(C)C)c2c(N)n(CCCC)c(=O)[nH]c2=O)c2ccccc2c1=O", "outcome": "inactive"}, {"smiles": "COc1cccc(NC(=O)CSc2nc3c(oc4ccccc43)c(=O)[nH]2)c1", "outcome": "inactive"}, {"smiles": "COc1cccc(/C=N/Nc2cc(N3CCOCC3)ncn2)c1O", "outcome": "inactive"}, {"smiles": "CCc1c(C)nc(Nc2nc(C)c3cc(OC)ccc3n2)[nH]c1=O", "outcome": "inactive"}, {"smiles": "O=C(Nc1cc(Cl)ccc1N1CCOCC1)c1cnccn1", "outcome": "inactive"}, {"smiles": "COc1ccc(Nc2ncccc2C(=O)Nc2ccccc2)cc1", "outcome": "inactive"}, {"smiles": "COc1ccc(OC)c(-n2c(SCC(N)=O)nnc2-c2c[nH]c3ccccc23)c1", "outcome": "inactive"}, {"smiles": "Cc1ccnc2nc(C(=O)Nc3nc(-c4ccccn4)cs3)nn12", "outcome": "inactive"}, {"smiles": "O=C(CSc1nnc(CCCOc2ccc(Cl)cc2Cl)o1)Nc1ccc(C(=O)O)cc1", "outcome": "inactive"}, {"smiles": "COc1ccc(NC(=O)CNS(=O)(=O)c2ccc(Cl)cc2)cc1OC", "outcome": "inactive"}, {"smiles": "CC1=[N+](C)c2c(ccc3cccnc23)C1(C)C", "outcome": "inactive"}, {"smiles": "CN(C)c1ccc(C=c2c3cc([N+](=O)[O-])ccc3n3c2cc(-c2ccccc2)[n+]3C)cc1", "outcome": "inactive"}, {"smiles": "CC(c1cccs1)N(Cc1ccco1)C(=O)Nc1ccc(Cl)c(Cl)c1", "note": "(configuration not stated)", "outcome": "inactive"}, {"smiles": "Cc1c(NC(=S)N/N=C\\c2ccccc2O)c(=O)n(-c2ccccc2)n1C", "outcome": "inactive"}, {"smiles": "O=C(CS(=O)(=O)c1cn(Cc2ccc(Cl)cc2)c2ccccc12)N1CCCCC1", "outcome": "inactive"}, {"smiles": "COC1=C(Nc2ccc(OC)cc2)C(=O)c2ccccc2C1=O", "outcome": "inactive"}, {"smiles": "Cc1ccccc1NC(=O)CSc1nn2c(=O)c(C)nnc2s1", "outcome": "inactive"}, {"smiles": "C(=N\\Nc1nc2ccccc2[nH]1)/c1cccc2cccnc12", "outcome": "inactive"}, {"smiles": "C[C@@H]1NC(=O)N[C@@H]1CCCCCC(=O)O", "outcome": "inactive"}, {"smiles": "C=CCC1c2cccc(C(=O)O)c2C(=O)N1c1ccc(F)cc1", "note": "(configuration not stated)", "outcome": "inactive"}, {"smiles": "Cc1cc(C)cc(NC2=C(N)C(=O)c3ccccc3C2=O)c1", "outcome": "inactive"}, {"smiles": "CCc1ccc(NC(=O)N(CCN2CCOCC2)Cc2ccc3c(c2)CCCN3CC)cc1", "outcome": "inactive"}, {"smiles": "CCCc1nc(SCc2cccnc2)c2c(=O)n(C)c(=O)n(C)c2n1", "outcome": "inactive"}, {"smiles": "Cc1ccccc1NC(=S)N(CCN(C)C)C(C)c1ccccn1", "note": "(configuration not stated)", "outcome": "inactive"}, {"smiles": "Cc1ccc(S(=O)(=O)/N=C2\\C=C(Nc3cccc(C(=O)O)c3)C(=O)c3ccccc32)cc1", "outcome": "inactive"}, {"smiles": "CCCN(CCC)CCCNC(=O)CCNS(=O)(=O)c1ccc(Br)cc1", "outcome": "inactive"}, {"smiles": "O=C(NCc1cccs1)c1cnc2sccn2c1=O", "outcome": "inactive"}, {"smiles": "CN1CCc2c(sc(NC(=O)C3CCCCC3)c2C(N)=O)C1", "outcome": "inactive"}, {"smiles": "COc1cc(N(C)C)ccc1C=c1c2ccccc2n2c1cc(-c1ccccc1)[n+]2C", "outcome": "inactive"}, {"smiles": "O=C(NCc1cccnc1)C1c2ccccc2C(=O)N1C1CCCCCCC1", "note": "(configuration not stated)", "outcome": "inactive"}, {"smiles": "CN(C)c1ccc(Cc2ccc(N(C)C)cc2)cc1", "outcome": "inactive"}, {"smiles": "Nc1nc(-c2ccccn2)nc(N)c1Cc1c(F)cccc1Cl", "outcome": "inactive"}, {"smiles": "COC(=O)CNC(c1ccccc1)c1cc(C)ccc1NS(=O)(=O)c1ccc(C)cc1", "note": "(configuration not stated)", "outcome": "inactive"}, {"smiles": "CN(C)CCCNC(=S)NCC(c1ccc(Cl)cc1Cl)c1c[nH]c2ccccc12", "note": "(configuration not stated)", "outcome": "inactive"}, {"smiles": "O=C(Nc1nc2c(s1)CCCC2)c1ccc(Br)s1", "outcome": "inactive"}, {"smiles": "Cc1cccc(N2CCN(C(=O)c3cc4ccccc4oc3=O)CC2)c1C", "outcome": "inactive"}, {"smiles": "COc1cc(N/N=C/c2ccccc2O)ncn1", "outcome": "inactive"}, {"smiles": "CCOc1ccc(-c2nc(C#N)c(N3CCOCC3)o2)cc1", "outcome": "inactive"}, {"smiles": "CCc1ccc(S(=O)(=O)/N=C2\\C=C(Nc3ccc(O)cc3)C(=O)c3ccccc32)cc1", "outcome": "inactive"}, {"smiles": "O=C(Nc1nc(-c2ccccc2)cs1)c1ccc(S(=O)(=O)N2CCc3ccccc32)cc1", "outcome": "inactive"}, {"smiles": "c1ccc(-c2nc(-c3ccncc3)n[nH]2)nc1", "outcome": "inactive"}, {"smiles": "Oc1cccc2ccc(Nc3ccccn3)nc12", "outcome": "inactive"}, {"smiles": "O=C(N/N=C/c1ccccc1O)C1SCCCS1", "outcome": "inactive"}, {"smiles": "CCCCOc1cccc(-c2nnc(NC(=O)CSc3ccc(C)cc3)s2)c1", "outcome": "inactive"}]}]}
